According to PubChem BioAssay (NCATS):
Records with an inconclusive call do not appear. A call without a number means that no potency is given here. Activity calls are given as the source filed them. Calls come from the whole dose curve; as a rule, active = well fitted inhibition curve with a large enough effect; inconclusive = small, poorly fitted or top-dose-only effect; inactive = flat fitted curve, though single readings scatter.

system: Zika virus NS2B-NS3 protease; assay: Primary screen GU AMC qHTS for Zika virus inhibitors (AID 1347154); conditions: Zika NS2B-NS3 unlinked protease, AMC fluorogenic substrate; series mostly up to 54.1 µM; note: nearly all actives have a fitted effect of over 70% in size
Procedure, shortened: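 Fluorogenic AMC-substrate cleavage by noncovalent NS2B-NS3 protease complex (25 nM, pH 8.0 Tris buffer with Tween 20) followed for 15 minutes at room temperature (~20% conversion). Percent inhibition from ex340/em450 signal change, fitted by 4-parameter Hill equation.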
Potency is the fitted concentration of half-maximal effect.

Row | Structure (SMILES) | Potency
1 | C[C@@H]1[C@@H](C(=O)C[C@H]2O[C@@H]3O[C@]4(C)CC[C@@H]5[C@H](C)CC[C@@H]([C@H]2C)[C@@]35OO4)O[C@@H]2O[C@]3(C)CC[C@H]4[C@H](C)CC[C@@H]1[C@@]24OO3 | inactive
2 | CCC(C(N)=O)N1CCCC1=O (stereo not drawn) | inactive
3 | Oc1ccccc1-c1ccccc1 | inactive
4 | CC1OC(C)OC(C)O1 (stereo not drawn) | inactive
5 | CCOC(=O)C1(c2ccccc2)CCN(CCC(C#N)(c2ccccc2)c2ccccc2)CC1 | inactive
6 | Cn1cc(C2=C(c3cn(C4CCN(Cc5ccccn5)CC4)c4ccccc34)C(=O)NC2=O)c2ccccc21 | inactive
7 | CCN(C(C)=O)c1cccc(-c2ccnc3c(C#N)cnn23)c1 | 31.6 µM (active)
8 | Clc1ccc(CCC(Cn2ccnc2)Sc2c(Cl)cccc2Cl)cc1 (stereo not drawn) | inactive
9 | CCC(COC(=O)c1cc(OC)c(OC)c(OC)c1)(c1ccccc1)N(C)C (stereo not drawn) | inactive
10 | CC[N+]1(C)CCCC(OC(=O)C(O)(c2ccccc2)c2ccccc2)C1 (stereo not drawn) | inactive
11 | N[C@@H](Cc1ccc(N(CCCl)CCCl)cc1)C(=O)O | inactive
12 | COC1(CS(=O)c2ccccc2)CCN(CCc2c[nH]c3ccc(F)cc23)CC1 (stereo not drawn) | inactive
13 | O=C(O)c1ccc2[nH]cc(CCCCN3CC=C(c4ccccc4)CC3)c2c1 | inactive
14 | C#CCN(C)[C@H](C)Cc1ccccc1 | inactive
15 | OCCOc1ccccc1 | inactive
16 | CC[N+](CC)(CC)CC | inactive
17 | CC(=O)Nc1cc([As](=O)(O)O)ccc1O | inactive
18 | C[C@]12C/C(=C/O)C(=O)C[C@@H]1CC[C@@H]1[C@@H]2CC[C@@]2(C)[C@H]1CC[C@]2(C)O | inactive
